Cdc42 wt: modulators (inhibitors or activators) of GTP binding to human Cdc42 wildtype | actives 0.2% (n = 190,000) | P60953 | percent activity (GTP binding), % at 10 µM | GST-Cdc42 beads, Bodipy-GTP binding, flow cytometry; actives lie on both sides;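 active = percent activity GTP binding at least 20 points away from the 100% baseline, either down as inhibitor or up as activator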;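 also: median bead fluorescence of bound Bodipy-FL-GTP at 100 nM; 0% = excess unlabeled GTP control and 100% = no compound control; below 100% means less GTP binding so inhibitor and above means activator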
Target sequence (P60953 whole entry, looked up): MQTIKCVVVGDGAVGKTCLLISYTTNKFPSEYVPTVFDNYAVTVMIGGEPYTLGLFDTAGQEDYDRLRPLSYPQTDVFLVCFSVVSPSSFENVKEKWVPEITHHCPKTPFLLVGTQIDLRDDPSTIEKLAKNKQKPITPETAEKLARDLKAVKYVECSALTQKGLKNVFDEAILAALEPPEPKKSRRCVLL
Rac1 wt modul: modulators of human Rac1 wildtype GTP binding; P63000; GST-Rac1 beads, fluorescent GTP binding, flow cytometry; actives lie on both sides; 0 = cold GTP competed, 100 = untreated; GTP binding activity (% of control), % at 10 µM; actives 0.27% (n = 190,000); AID 757;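 active = GTP binding activity at least 20 points away from the 100% control level, either lower or higher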
Rac1 act GTP bind: alters GTP binding to activated mutant human Rac1; actives 0.11% (n = 190,000); percent activity (GTP binding), % at 10 µM; GST-Rac1 activated beads, fluorescent GTP binding, flow cytometry; actives lie on both sides; 100% means binding = to untreated wells;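 active = GTP binding at least 20 percentage points away from the 100% baseline, in either direction, so actives lie on both sides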
Rab7 wt GTP bind: alters GTP binding to wildtype dog Rab7. AID 758. GTP binding activity (percent of control), % at 10 µM. actives 0.055% (n = 190,000). GST-Rab7 beads, fluorescent GTP binding, flow cytometry; actives lie on both sides; untreated = 100%, excess cold GTP = 0%;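 active = fluorescent GTP binding to Rab7 beads changed by at least 20 points from the 100% baseline, either direction, mostly lower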;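 also: median green fluorescence of bound Bodipy-FL-GTP per Rab7 bead population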
Rab2A wt mod: changes GTP binding to wildtype dog Rab2A, up or down; GST-Rab2 wt beads, Bodipy-GTP binding, flow cytometry; actives 0.19% (n = 190,000); GTP binding activity, % at 10 µM; P61105;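 active = GTP binding activity at least 20 points away from 100%, either lowered or raised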;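 also: 0% = beads with excess unlabeled GTP and 100% = no-compound control corrected for plate trend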
HRas wt GTP bind: human HRas wildtype GTP binding, change in either direction. P01112. GST-Ras wt beads, Bodipy-FL-GTP binding, flow cytometry; actives lie on both sides. GTP binding activity, % at 10 µM. actives 0.14% (n = 190,000). AID 759;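 active = GTP binding activity at least 20% away from the 100% baseline, either lowered as inhibitor or raised as activator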;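 also: 0% = unlabeled GTP competition control and 100% = no-compound control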
Target sequence (P01112 whole entry, looked up): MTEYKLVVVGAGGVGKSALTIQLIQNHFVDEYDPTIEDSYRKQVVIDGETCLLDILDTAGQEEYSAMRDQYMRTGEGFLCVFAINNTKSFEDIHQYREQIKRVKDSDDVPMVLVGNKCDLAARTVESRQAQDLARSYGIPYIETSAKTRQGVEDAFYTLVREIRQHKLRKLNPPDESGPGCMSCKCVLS
* hit, by the source's call; [ ] = dose if it differs, or a comment. The list is not random: actives were taken first. Their share in the collection is about 0.38%.

SMILES | Cdc42 wt | Rac1 wt modul | Rac1 act GTP bind | Rab7 wt GTP bind | Rab2A wt mod | HRas wt GTP bind
O=C1Nc2ccc(Br)cc2C12NNc1ccccc1O2 (stereo not given) | 79* | 84 | 89 | 96 | 83 | 82
O=C1c2ccccc2-c2onc3ccc(Oc4ccccc4)c1c23 | 78* | 79* | 68* | 88 | 79* | 81
Cn1cc(C=C2C(=O)CC(C)(C)CC2=O)c2ccccc21 | 31* | 33* | 34* | 20* | 32* | 38*
COc1cc(/C=N/NC(=O)C(Cc2c[nH]c3ccccc23)NC(=O)OCc2ccccc2)cc([N+](=O)[O-])c1O (stereo not given) | 83 | 78* | 82 | 83 | 77* | 80
CCOC(=O)C1CCN(C(=O)c2cc3cc(Br)ccc3oc2=O)CC1 | 97 | 96 | 90 | 98 | 94 | 96
Cc1nn(Cc2ccccc2)c(C)c1NC(=O)CSc1nc2c(c(C(F)(F)F)n1)CCc1ccccc1-2 | 84 | 75* | 88 | 92 | 83 | 85
Cc1onc(-c2c(F)cccc2Cl)c1C(=O)OCC(=O)NC1CC1 | 97 | 94 | 99 | 98 | 97 | 96
Nc1c(S(=O)(=O)c2cccs2)c2nc3ccccc3nc2n1/N=C/c1cccc(O)c1 | 45* | 64* | 64* | 73* | 46* | 47*
CCc1cc(C(=O)N2CCCC(CNS(=O)(=O)c3cccs3)C2)n(C)n1 (stereo not given) | 95 | 97 | 95 | 96 | 95 | 95
COc1ccc(NC(=O)C(CCS(C)(=O)=O)N2C(=O)c3ccccc3C2=O)cc1 (stereo not given) | 99 | 100 | 100 | 98 | 103 | 101
Cc1cccc(NC(=O)CN2C(=O)N/C(=C/c3ccc(-c4cccc(C(=O)O)c4C)o3)C2=O)c1 | 93 | 97 | 92 | 93 | 92 | 91
Cc1cccc(-c2nnc3n2N=C(c2ccccc2)CS3)c1 | 88 | 100 | 96 | 92 | 94 | 95
O=S(=O)(Cc1ccccc1)NCC1CCCO1 (stereo not given) | 105 | 105 | 104 | 103 | 103 | 103
COc1cc(/C=C2/SC(=Nc3ccc(O)cc3)NC2=O)cc(OC)c1O | 69* | 59* | 79* | 86 | 70* | 74*
Cc1[nH]n2c(=O)c3c(nc2c1-c1ccc(F)cc1)CCCC3 | 87 | 81 | 88 | 92 | 87 | 87
O=C(O)c1ccccc1OCc1ccccc1Br | 139*[activator] | 142*[activator] | 126*[activator] | 120*[activator] | 129*[activator] | 122*[activator]
O=C(O)CSc1ncccc1C(=O)O | 104 | 103 | 101 | 98 | 99 | 102
COc1ccc(Cn2c(O)c(/C=N/NC(=O)c3cccnc3)c3ccccc3c2=O)cc1 | 68* | 60* | 72* | 96 | 83 | 87
O=C(NC1CCCC1)C(c1ccncc1)N(C(=O)c1csnn1)C1CCCC1 (stereo not given) | 98 | 97 | 95 | 101 | 101 | 96
Cc1ccccc1-n1c(SCc2c(C)noc2C)nnc1-c1ccncc1 | 97 | 98 | 96 | 98 | 95 | 99
COCCn1c(N)c(C(=O)Nc2sc3c(c2C(=O)OC)CCCC3)c2nc3ccccc3nc21 | 63* | 77* | 80 | 84 | 69* | 63*
Cn1cccc1-c1cc(C(=O)N/N=C/C=C/c2ccccc2)[nH]n1 | 95 | 95 | 93 | 98 | 94 | 96
CC1=CC(=O)C=C(C)C1=NOS(=O)(=O)c1ccccc1 | 91 | 89 | 78* | 90 | 88 | 92
O=C(O)c1ccc(Nc2nc(-c3cc4ccccc4oc3=O)cs2)cc1O | 84 | 79* | 88 | 94 | 87 | 87
COc1c(C)cc(Br)cc1C(=O)O | 116 | 120*[activator] | 101 | 102 | 112 | 111
CCOC(=O)c1c(NC(=O)C(=O)N/N=C/c2ccc(O)c(OC)c2)sc2c1CCCCC2 | 61* | 104 | 98 | 98 | 94 | 98
COc1ccc(-c2nnc3sc(-c4ccco4)nn23)cc1OC | 101 | 98 | 96 | 101 | 99 | 101
O=C(Nc1cccc(Cl)c1)Nc1ccnc(-c2cccnc2)n1 | 64* | 77* | 85 | 93 | 67* | 67*
O=C(Nc1nccs1)c1ccc(-c2cccc([N+](=O)[O-])c2)o1 | 82 | 76* | 86 | 102 | 84 | 84

Compound activity (PubChem BioAssay)
